Source: PubChem
HEK cytotox – Cytotoxic Profiling in HEK 293 Cell Line of Diverse Libraries Using Quantitative High-Throughput Screening. Potency, µM (doses to about 115 µM), usual class: inhibitors. hit rate 6.6% among 94,000. HEK 293 viability, ATP luminescence (CellTiter-Glo), 48-72 h; further: nearly all actives have a fitted effect of over 60% in size
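Cytotoxicity was scored by loss of ATP-coupled luminescence (CellTiter-Glo) in HEK 293 cells. Compound treatment ran 48 or 72 hr at 37 degree Celsius, 5% CO2, 95% humidity.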
3T3 cytotox – Cytotoxic Profiling in NIH 3T3 Cell Line of Diverse Libraries Using Quantitative High-Throughput Screening | NIH 3T3 viability, CellTiter-Glo ATP luminescence, 48-72 h | Potency, µM (top dose mostly 96.7 µM), actives largely listed as inhibitors | hit rate 4.3% among 94,000; further: nearly all actives have a fitted effect of over 55% in size
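Cytotoxicity was measured by CellTiter-Glo ATP luminescence after 48 or 72 h compound exposure at 37 °C. Mouse NIH 3T3 fibroblasts were seeded at 400 cells/well and dosed by 23 nL pin transfer.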
Luciferase inh – Firefly luciferase inhibition profiling of diverse chemical library using quantitative high-throughput screening; AID 1347043, 2019; purified P. pyralis luciferase, luminescence, biochemical; Potency, µM (highest dose often 115 µM), most hits filed as inhibitors; hit rate 2.5% among 76,000; further: nearly all actives have a fitted effect of over 65% in size
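Purified P. pyralis luciferase (10nM final) in 50mM Tris acetate pH 7.5, 10mM Mg acetate, 0.01% Tween-20, 0.05% BSA with 10uM D-luciferin and 10uM ATP. Compounds titrated qHTS. Luminescence imaged on CCD.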
NPR1 antag – Natriuretic polypeptide receptor (hNpr1) antagonism - Primary qHTS; HEK293 hNpr1 GloSensor cGMP, ANP-stimulated luminescence; hit rate 1.6% among 76,000; Potency, µM (top dose mostly 46.3 µM), usual class: inhibitors; Atrial natriuretic peptide receptor 1 (Homo sapiens), P16066; calls by dose curve; further: nearly all actives have a fitted effect of over 60% in size
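Compound pre-incubated 30 min at room temperature on GloSensor-loaded HEK293 cells stably carrying hNpr1 and the pGS-40F cGMP biosensor. Stimulation uses hNppA at 0.1 nM final; luminescence is taken at baseline and 20 min post-agonist.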
GPT2 inhibitor – Primary qHTS assay for inhibitors of Glutamate pyruvate transaminase 2 (GPT2); Alanine aminotransferase 2 (Homo sapiens), Q8TD30; Recombinant GPT2, coupled pyruvate oxidase/HRP Amplex Red fluorescence; Potency, µM (highest dose often 57.7 µM), most hits filed as inhibitors; hit rate 0.25% among 100,000; AID 1671188, 2021; further: nearly all actives have a fitted effect of over 60% in size
Target sequence (Q8TD30 whole entry, looked up): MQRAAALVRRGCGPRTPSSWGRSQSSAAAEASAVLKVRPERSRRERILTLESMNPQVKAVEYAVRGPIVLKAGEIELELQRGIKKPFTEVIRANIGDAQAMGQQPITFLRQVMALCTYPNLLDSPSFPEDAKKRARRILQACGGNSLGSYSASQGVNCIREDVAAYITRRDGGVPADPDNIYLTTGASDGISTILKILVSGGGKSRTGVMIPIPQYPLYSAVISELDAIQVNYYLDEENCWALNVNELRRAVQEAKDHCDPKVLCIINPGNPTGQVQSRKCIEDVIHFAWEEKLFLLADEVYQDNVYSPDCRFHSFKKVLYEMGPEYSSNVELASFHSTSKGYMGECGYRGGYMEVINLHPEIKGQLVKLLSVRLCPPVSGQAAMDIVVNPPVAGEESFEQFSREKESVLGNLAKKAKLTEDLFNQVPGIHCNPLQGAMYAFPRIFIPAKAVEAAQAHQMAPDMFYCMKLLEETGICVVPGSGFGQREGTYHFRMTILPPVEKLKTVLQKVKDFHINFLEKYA
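Recombinant GPT2 (10ng/uL) with 250uM a-KG and 2mM L-alanine, 30 min at room temperature, in HEPES pH 7.5 buffer. Pyruvate detected by pyruvate oxidase/HRP/Amplex Red fluorescence after 30 min in the dark; AOA (50uM) as positive control.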
A number is an active result; n = inactive; u = inconclusive; x = no result given. Compounds with a hit are over-represented: about 10% of the library has one in this group of screens. Unless noted, the call rests on the fitted dose curve; in most records, active means well fitted curve in the direction sought with a large enough effect; inconclusive means small, poorly fitted or top-dose-only effect, or another doubt; inactive means no such curve, though single readings can be large; an effect the other way counts as inactive or inconclusive.

SMILES	HEK cytotox	3T3 cytotox	Luciferase inh	NPR1 antag	GPT2 inhibitor
O=C(c1ccoc1)N1CCCC(CN2CCCC2)CC1 (centres undefined)	n	n	n	n	n
Cc1nn(-c2ccccc2)c2c1C(C)N(C1CCCN(C(=O)c3ccccc3Cl)C1)C2=O (centres undefined)	39.8µM	u	x	x	x
O=C(Cc1ccsc1)Nc1cnc(-c2ccccc2)nc1	u	u	5µM	u	n
C[C@H](NC(=O)C[C@@H]1c2nc(NC(=O)c3ccc(F)cc3)sc2C[C@@H]2[C@](C)(CO)[C@H](O)CC[C@]21C)c1ccccc1	31.6µM	u	n	n	u
COC(=O)CNC(=O)C1CCCN(c2nccc(Nc3ccccc3OC)n2)C1 (centres undefined)	n	n	x	x	n
COc1cc(F)ccc1-c1cc(C(=O)NCc2c(C)cc(C)[nH]c2=O)c2c(c1)ncn2C	u	25µM	u	n	n
Cc1noc(C)c1-c1cc2cc(CO)oc2c(-c2cccc(OC(C)C)c2)n1	89µM	u	n	n	n
COC1CCN(C(=O)Cc2c[nH]c3ncc(-c4cnn(C)c4)cc23)CC1	u	45µM	n	n	n
CC1=C[C@@H](CNC(=O)COc2ccccc2)[C@H](C(C)C)C[C@H]1Cc1nnc(-c2cncn2C)o1	50µM	u	n	n	n
NC(=O)c1cccc(CN2CCC3(C2)CN(C(=O)C2CCCC2)c2ccccc2CO3)c1 (centres undefined)	u	n	x	x	n
COc1ccc(CN2CCC3(C2)C(=O)N(c2ccccc2)c2ccccc23)cc1 (centres undefined)	50.1µM	u	x	x	n
O=C(NCc1ccccc1)c1ccc2c(c1)n(Cc1ccc(F)cc1)c(=O)c1ccnn12	28µM	32µM	n	n	n
Cn1nccc1C(=O)NC1CCCN(c2cc(-c3ccc(Cl)cc3)[nH]n2)C1 (centres undefined)	u	u	u	n	n
O=C(NCc1ccccc1)C1=NO[C@@H]2CN(Cc3ccc(O)c(Cl)c3)C[C@H]12	71µM	u	n	n	n
COc1cc(-c2ccnc3nc(-c4ccco4)nn23)cc(OC)c1OC	u	u	n	n	n
COC(=O)c1cccc(COCC2=CC(C)(C)COc3ccc(OC)cc32)c1	28µM	u	x	x	x
CCc1ncc2c(N3CC4CCC(C3)N4CC(F)(F)F)nc3ccccc3n12	39.8µM	u	x	x	u
Cc1ccc(-c2c(C(=O)NCCc3ccccc3F)nc3sccn23)cc1	u	u	x	x	n
O=C(NCc1ccc(F)cc1)c1nc2sccn2c1-c1cccc(C(F)(F)F)c1	63µM	u	x	x	n
CCOC(=O)COC1CCN(C(=O)CC2CCCC2)CC(=O)N(C)c2ccccc21 (centres undefined)	n	u	x	x	x
COc1ccccc1-c1cn2c(n1)CO[C@@H](CNCc1cccnc1)C2	u	n	n	n	u
COCCNC(=O)C1CC(=O)N(C2CN(S(=O)(=O)Cc3ccccc3)C2)C1 (centres undefined)	n	n	x	x	n
Cc1cnc(C2CN(C(=O)C(C)c3ccccc3)C2)n1Cc1ccccc1 (centres undefined)	n	n	x	x	n
CSc1ccc(-c2cccc(C(=O)NCC(=O)NCC(F)(F)F)c2)cc1	u	n	x	x	n
Cc1noc(C)c1Cn1cc2c3c(cccc31)[C@H](CC(C)C)N[C@H](C(=O)NC1CCC1)C2	40µM	u	n	n	n
SMILES	HEK cytotox	3T3 cytotox	Luciferase inh	NPR1 antag	GPT2 inhibitor
COc1ccc(-c2cc(-c3cccnc3)cn3cncc23)cc1	u	40µM	n	n	n
CCC(=O)N1Cc2ccccc2CC2(CCCN(C)C2)C1 (centres undefined)	79µM	u	x	x	n
CN1CCOc2c(C(=O)NCCc3cnc[nH]3)cc(-c3ccccc3)cc21	u	79µM	n	n	n
CC(C)CN(C/C=C/c1ccccc1)C(=O)C1CC2(CCNCC2)CN1 (centres undefined)	u	u	n	n	n
CC(C)c1noc([C@@H]2Cc3nc[nH]c3CN2C(=O)Nc2ccc(Cl)cc2)n1	100µM	89.1µM	n	n	n
CCOC(=O)C[C@@H]1C[C@@H](C(C)C)[C@H](CNS(=O)(=O)c2ccc(OC)cc2)C=C1C	39.8µM	u	n	n	n
O=C(Cn1nc2c(cc1=O)CCCCC2)NCCn1ccc2c(Cl)cccc21	79µM	u	n	n	n
COc1ccc(Nc2ccnc(N3CCC(N[S+](=O)([O-])c4cccs4)CC3)n2)cc1	25µM	35µM	x	x	n
Cc1ccc(OCc2nc(C3CN(C(=O)c4ccc5[nH]ccc5c4)C3)no2)cc1	u	u	x	x	n
Cc1cc(C)cc(-c2ccc(CN3CCCC(NC(=O)Cc4ccccn4)C3)cc2)c1 (centres undefined)	u	35µM	x	x	n
O=C(NC1CCCCCC1)c1cc(-c2ccc(Cl)cc2Cl)c2nncn2n1	40µM	u	x	x	n
COc1ccc(-c2cc(N3CCCC(NC(=O)c4ccccc4Cl)C3)n[nH]2)cc1 (centres undefined)	u	u	44.7µM	n	u
COc1cccc(-c2cccc(C(=O)N3CCN([S+](=O)([O-])c4cccc(C(F)(F)F)c4)CC3)c2)c1	u	n	x	x	n
COc1ccc(-c2cc(-c3ccc4c(c3)C(=O)NC4)cn3cncc23)cc1	u	u	n	n	n
O=C1CCN(S(=O)(=O)c2ccc3c(c2)CCC3)CCCC(c2nc(-c3cccnc3)no2)CCN1 (centres undefined)	35.5µM	u	n	n	n
CCOc1cc(=O)n2c(c1C(=O)Nc1ccccc1Cl)CCCC2	u	u	n	n	n
O=C1CCN(S(=O)(=O)c2cccc(F)c2)CCCC(c2nc(-c3cccnc3)no2)CCN1 (centres undefined)	n	n	n	n	n
CCc1ccc(C2CC(C(=O)NC(C)c3ccccc3)CN(C(=O)c3ccoc3)C2)cc1 (centres undefined)	u	32µM	n	n	n
COc1ccc(-c2ccc3c(N4CCOCC4C)nc(N4CCOCC4C)nc3n2)cc1CO (centres undefined)	x	x	x	x	n
Cc1ccc(-c2cc3c(ccn3C(C)C)c(C(=O)NCc3c(C)cc(C)[nH]c3=O)n2)cn1	u	79µM	u	n	n
COCC(=O)N1CCC(N2C(=O)c3c(c(C)nn3-c3ccccc3)C2C2CC2)C1 (centres undefined)	n	u	x	x	x
O=C(Nc1ccc2ncnc(N3CCCCC3)c2c1)c1ccccc1Br	44.7µM	u	n	u	n
O=C(NCc1ccccc1F)c1ccc2c(c1)CN(Cc1ccccc1F)CCO2	44.7µM	u	x	x	n
CN1CCOC(c2ccccc2)c2ccccc2C1 (centres undefined)	x	x	x	x	n
